From PubChem BioAssay (Tox21)
Results filed as inconclusive are left out. Entries that show only a call come without a potency. Values without a mark were called inactive. Active and inactive are the calls of the source. Calls follow the shape of the dose curve; as a rule, active = well fitted cell-killing curve with a large enough effect in the repeat runs; inconclusive = weak or mixed curves, or effect the other way; inactive = flat fitted curve, though single readings scatter.
Potency is read from the fitted curve at half-maximal effect.

Test: Nuclear factor erythroid 2-related factor 2/antioxidant responsive element (Nrf2/ARE) small molecule agonists: qHTS cell viability counter screen in human keratinocytes (AID 1919968); also: nearly all actives have a fitted effect of over 55% in size
Conditions: KeratinoSens HaCaT ARE cells viability, CellTiter-Fluor, 24 h; series mostly up to 92.4 µM
Excerpt: U.S. Tox21 Program National Center for Advancing Translational Sciences [NCATS] Division of Preclinical Innovation [DPI] U.S. Environmental Protection Agency [EPA] National Institutes of Environmental Health Sciences [NIEHS] National Toxicology Program [NTP] U.S. Food and Drug Administration [FDA] Tox21 Assay Overview: Oxidative stress has been implicated in the pathogenesis of a variety of diseases ranging from cancer to neurodegeneration. The antioxidant response element (ARE) signaling pathway plays an important role in the amelioration of oxidative stress. The KeratinoSens (Givaudan, Switzerland) is an in vitro test method which quantifies luciferase induction as a measure of activation of Keap1-Nrf2-antioxidationt/electrophile response element (ARE) dependant pathway in HaCaT human keratinocytes stably transfected with a selectable plasmid. The KeratinoSens assay is a cell-based assay with a reporter cell line to detect potential skin sensitizers by their ability to induce the Nrf2/ARE-response. The activation of the report gene under culture conditions can be detected by ONE-Glo Luciferase Assay System (Promega, Madison, WI). This cell line has been used to screen the Tox21 10K compound library to identify agonists that induce oxidative stress. The cytotoxicity of the Tox21 compound library against the KS-ARE cell line was tested in parallel by measuring the cell viability using CellTiter- Fluor assay system (Promega, Madison, WI) in the same wells.
Tox21 Assay Protocol Summary: HaCaT derived cell line KeratinoSens were dispensed at 1,500 cells/5uL/well in 1536-well white wall/solid bottom plates using a Multidrop Combi (ThermoFisher Scientific, Waltham, MA) dispenser. After the assay plates were incubated at 37 C/5% CO2 for 5 h, 23 nL of compounds dissolved in DMSO, positive controls or DMSO only was transferred to the assay plate by a pintool workstation (Kalypsys, San Diego, CA). The plates were incubated at 37 C/5% CO2 for 23 h, followed by addition of 1uL/well of CellTiter-Fluor reagent into the assay plates using a Flying Reagent Dispenser (Aurora Discovery, San Diego, CA) for cell viability readout that measures cytotoxicity. After 1 h incubation at 37 C/5% CO2 the fluorescence intensity was measured using a ViewLux (PerkinElmer, Shelton, CT) plate reader.
With `C#C[C@]1(OC(C)=O)CC[C@H]2[C@@H]3CCC4=C[C@@H](OC(C)=O)CC[C@@H]4[C@H]3CC[C@@]21C` the Potency was “inactive”. With `CCN(CC)CCOC(=O)C1(c2ccccc2)CCCC1` the Potency was “inactive”. In the case of `Cc1oc(=O)oc1COC(=O)[C@@H]1N2C(=O)[C@@H](NC(=O)[C@H](N)c3ccccc3)[C@H]2SC1(C)C`, the Potency is reported as “inactive”. For `Cc1ccc(C(=O)c2ccccc2)cc1`, the Potency was “inactive”. For `Cc1oc(-c2ccccc2)nc1CCOc1ccc(C[C@H](Nc2ccccc2C(=O)c2ccccc2)C(=O)O)cc1`, the Potency was 30.6 µM (active). With `Nc1cccc(S(=O)(=O)c2cccc(N)c2)c1` the Potency was “inactive”. For `COc1ccc(OC(=O)N(CC(=O)O)Cc2ccc(OCCc3nc(-c4ccccc4)oc3C)cc2)cc1`, the Potency was “inactive”. In the case of `O=[N+]([O-])c1cc(Cl)c(Cl)c(Cl)c1Cl`, the Potency is reported as “inactive”. With `CC(C)=CCC[C@@](C)(O)[C@H]1CC=C(C)CC1` the Potency was “inactive”. With `Cc1ncc([N+](=O)[O-])n1CC(C)O` (stereo not given) the Potency was “inactive”. For `CC(C)(C#N)Nc1nc(Cl)nc(NC2CC2)n1`, the Potency was “inactive”. With `CCOC(C)=O` the Potency was “inactive”. In the case of `O=C1c2ccccc2C(=O)C1c1nc2ccccc2c(Br)c1O`, the Potency is reported as “inactive”. For `Cc1cccc(C)c1C`, the Potency was “inactive”. In the case of `c1ccc2c(CC3=NCCN3)cccc2c1`, the Potency is reported as “inactive”. For `CCCCC(=O)O[C@]1(C(=O)CO)CC[C@H]2[C@@H]3CCC4=CC(=O)CC[C@]4(C)[C@H]3[C@@H](O)C[C@@]21C`, the Potency was “inactive”. For `N[C@@H](COP(=O)(O)O)C(=O)O`, the activity change, negative = cytotoxicity was 7.74% [at 19 µM]. For `CC1CCc2c(N3CCC(O)CC3)c(F)cc3c(=O)c(C(=O)O)cn1c23` (stereo not given), the Potency was “inactive”. For `CO[C@@H]1[C@H](OC(=O)/C=C/C=C/C=C/C=C/C(=O)O)CC[C@]2(CO2)[C@H]1[C@@]1(C)O[C@@H]1CC=C(C)C`, the Potency was “inactive”. In the case of `CCCCCCCCCCCC(C)=O`, the Potency is reported as “inactive”. For `COc1ccccc1OCC(O)COC(N)=O` (stereo not given), the Potency was “inactive”. With `CC(C(=O)O)c1ccc(/C=C2\CCCCC2=O)cc1` (stereo not given) the Potency was “inactive”. For `CC(C)NCCCC1(C(N)=O)c2ccccc2-c2ccccc21`, the Potency was “inactive”. For `SC1CCCCC1`, the Potency was “inactive”. For `N[C@@H](Cc1cc(I)c(O)c(I)c1)C(=O)O`, the Potency was “inactive”. In the case of `CC(C)CCCC(=O)O`, the Potency is reported as “inactive”. For `O=Cc1c(Cl)cccc1Cl`, the Potency was “inactive”. For `O=C(O)c1ccccc1C(=O)Nc1ccc(S(=O)(=O)Nc2nccs2)cc1`, the Potency was “inactive”. With `CCCCCCCC/C=C\CCCCCCCCCCCC(=O)O` the Potency was “inactive”. In the case of `COc1ccc2c(c1)C(=O)N(CCc1ccc(S(=O)(=O)NC(=O)NC3CCCCC3)cc1)C(=O)C2(C)C`, the Potency is reported as “inactive”. With `Cc1c(N)cccc1[N+](=O)[O-]` the Potency was “inactive”. For `CCC(CO)(CO)[N+](=O)[O-]`, the Potency was “inactive”. With `CCOC(=O)COc1cc(-n2ncc(C(F)(F)F)c(C)c2=O)c(F)cc1Cl` the Potency was “inactive”. For `Cc1cc(-n2nc3ccc(Cl)cc3n2)c(O)c(C(C)(C)C)c1`, the Potency was “inactive”. For `CSSc1ccoc1C`, the Potency was “inactive”. With `CC(=O)NO` the Potency was “inactive”. With `CC(=O)OC(C)c1ccccc1` (stereo not given) the Potency was “inactive”. With `COc1ccc(CCN(C)CCCC(C#N)(c2cc(OC)c(OC)c(OC)c2)C(C)C)cc1OC` (stereo not given) the Potency was “inactive”. In the case of `CC(=O)O[C@H]1CC[C@@]2(C)C(=CC[C@@H]3[C@@H]2CC[C@]2(C)C(C(C)=O)=CC[C@@H]32)C1`, the Potency is reported as “inactive”. In the case of `O=P(O)(O)C(O)(Cc1cccnc1)P(=O)(O)O`, the Potency is reported as “inactive”.
